Assay results published in the supplement of paper PMC10338343.
± gives the standard deviation.

The sequences below were run on MILI (PIWIL2) piRISC loaded with L1MC piRNA (26 nt) (assay: pre-steady-state target cleavage rate (min^-1); guide: L1MC piRNA 5'p-UAACUAAAUACUAUGCAAGCUGUAGG; MIWI and MILI are mouse PIWI proteins and EfPiwi is from a freshwater sponge; tags in brackets are library labels; higher = faster piRNA-guided slicing of the target). Settings: auxiliary factor: 500 nM mouse GTSF1.
In short: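 The method was Cleave-'n-Seq, in which uncleaved targets from a transcribed, DNA-blocked target RNA library were sequenced after exposure to active affinity-purified piRISC carrying one synthetic guide, with or without GTSF1 partner protein. Reactions contained 0.1 nM library, 1 nM piRISC and, where present, 500 nM GTSF1 in HEPES–potassium acetate buffer at 33 °C for 0–8 or 0–960 min. Reads were normalised to depth and to weakly complementary targets, three trials were pooled, and k3 was capped at 0.0001 min^-1. The pre-steady-state cleavage rate came from a burst-and-steady-state fit.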

Question: How did the “pre-steady-state target cleavage rate” value turn out when UCCUGGAUGUCCUUGCAUAGAUAUUAGUUA was run?
Answer: The value was 0.00447 ± 0.0038.

Question: How did the “pre-steady-state target cleavage rate” value turn out when UCCUGGAUGUGCUUGGAUAGUAUUUUGUUA was run?
Answer: The value was 0.0685 ± 0.02.

Question: How did the “pre-steady-state target cleavage rate” value turn out when UCCUGGAUGACCUUGCAUAGUUUUUAGUUA was run?
Answer: Its value is 0.0191 ± 0.0076.

Question: How did the “pre-steady-state target cleavage rate” value turn out when UCCUGGAUGUCCUUGCAUAGUAUUUGAGUUA was run?
Answer: The value was 0.169 ± 0.043.

Question: With UCCUGGAUCAGCUACCAUAGUAUUUAGAAA as the sequence, how does the “pre-steady-state target cleavage rate” value read?
Answer: The value was 0.024 ± 0.0091.

Question: With UCCUGGAUGUCCUUGCAUAGUAUUUAUUA as the sequence, how does the “pre-steady-state target cleavage rate” value read?
Answer: Its value is 0.0219 ± 0.0073.

Question: Which “pre-steady-state target cleavage rate” value does the source give for UCCUGGAUGUCGAAGCAUAGUAUUGAGUUA here?
Answer: Its value is 0.00685 ± 0.0034.

Question: UCCUGGUACAGCUUGCAUAGUAAAUUCAAA was tested. Which “pre-steady-state target cleavage rate” value did it give?
Answer: Its value is 0.0147 ± 0.0074.

Question: Which “pre-steady-state target cleavage rate” value does the source give for UCCUGGAUCAGCUUGCAUUCUAUUUAGUAA here?
Answer: Its value is 0.0151 ± 0.0057.

Question: UCCUGGAUCAGCUAGCAUAGUAUUUACAAA was tested. Which “pre-steady-state target cleavage rate” value did it give?
Answer: The value was 0.127 ± 0.023.

Question: Which “pre-steady-state target cleavage rate” value does the source give for UCCUGGAUGUCCUUGCAUAGUUUUUACUUA here?
Answer: Its value is 0.00658 ± 0.0044.

Question: For “UCCUCCUACAGCUUGCAUAGUUAAAUCAAA [g10:g26:cont:t1A]”, which “pre-steady-state target cleavage rate” value is on record?
Answer: The value was 0.0191 ± 0.0072.

Question: Which “pre-steady-state target cleavage rate” value does the source give for UCCUCCUACAGCUUCGUUAGUAUUUAGAAA here?
Answer: Its value is 0.0202 ± 0.0065.

Question: Which “pre-steady-state target cleavage rate” value does the source give for UCCUCCUACAGCAAGCAUAGUAUUUAGUAA here?
Answer: Its value is 0.238 ± 0.02.

Question: How did the “pre-steady-state target cleavage rate” value turn out when UCCUGGAUGUCCUACGAUAGUAUUUAGUUA was run?
Answer: Its value is 0.007 ± 0.004.

Question: Which “pre-steady-state target cleavage rate” value does the source give for UCCUGGAUGUCGAAGCAUAAUAUUUAGUUA here?
Answer: Its value is 0.0097 ± 0.0039.

Question: UCCUCCUACAGGAAGCAUAGUAUUUUCAAA was tested. Which “pre-steady-state target cleavage rate” value did it give?
Answer: The value was 0.0352 ± 0.012.

Question: For UCCUGCUACAGCUACCAUAGUAUUUAGUAA, which “pre-steady-state target cleavage rate” value is on record?
Answer: Its value is 0.158 ± 0.029.

Question: UCCUGGAUGUCGAUGAAUAGUAUUUAGUUA was tested. Which “pre-steady-state target cleavage rate” value did it give?
Answer: The value was 0.00887 ± 0.0033.

Question: Which “pre-steady-state target cleavage rate” value does the source give for UCCUGGAUGUGCUUGCAUAGUAUUUUCUUA here?
Answer: The value was 0.00861 ± 0.005.

Question: With UCCUGGAUGUCGUUGCAAAGUAUUAAGUUA as the sequence, how does the “pre-steady-state target cleavage rate” value read?
Answer: The value was 0.0094 ± 0.0044.

Question: For UCCUGGAUGUGCUUGCAUAGUAAAUAGUUA, which “pre-steady-state target cleavage rate” value is on record?
Answer: The value was 0.0601 ± 0.012.

Question: For UCCUGCUACAGCUUGCAAUGUAUUUAGAAA, which “pre-steady-state target cleavage rate” value is on record?
Answer: The value was 0.0407 ± 0.013.

Question: UCCUGCUACACCUUGCAUAGUAUUUAGAAA was tested. Which “pre-steady-state target cleavage rate” value did it give?
Answer: The value was 0.169 ± 0.036.

Question: With UCCUGGAACAGCUUGCAUAGUAUUAUCAAA as the sequence, how does the “pre-steady-state target cleavage rate” value read?
Answer: Its value is 0.0521 ± 0.017.

Question: For UCCUGCUACUGCUUGCAUAGUAUUUACUUA, which “pre-steady-state target cleavage rate” value is on record?
Answer: Its value is 0.082 ± 0.014.

Question: How did the “pre-steady-state target cleavage rate” value turn out when UCCUGGAUGAGCUUGCAUAGUAUUAACAAA was run?
Answer: The value was 0.00849 ± 0.0045.

Question: UCCUGGUACACGUUGCAUAGUAUUUAGAAA was tested. Which “pre-steady-state target cleavage rate” value did it give?
Answer: The value was 0.0229 ± 0.011.

Question: Which “pre-steady-state target cleavage rate” value does the source give for UCCUGGUACAGCUUGCAUAGAUUUUACAAA here?
Answer: Its value is 0.00751 ± 0.0049.

Question: How did the “pre-steady-state target cleavage rate” value turn out when UCCUGGAUCAGCUUGCAUAUAUUUAGUUA was run?
Answer: Its value is 0.0263 ± 0.0067.

Question: For UCCUGGUACAGCUUGCAUAGUUUUUUGUUA, which “pre-steady-state target cleavage rate” value is on record?
Answer: The value was 0.0564 ± 0.015.

Question: UCCUGGAACAGCUUGCAUAGUAAAAUCAAA was tested. Which “pre-steady-state target cleavage rate” value did it give?
Answer: Its value is 0.0152 ± 0.008.

Question: Which “pre-steady-state target cleavage rate” value does the source give for UCCUGGAUGUCCUUGCUAUGUAUUUAGUUA here?
Answer: Its value is 0.00552 ± 0.0044.

Same assay, conditions: auxiliary factor: none (no GTSF1)

Question: How did the “pre-steady-state target cleavage rate” value turn out when UCCUGGAUGUCGUUGCAAAGUUUUUAGUUA was run?
Answer: The value was 0.00384 ± 0.0022.

Question: For UCCUGGAUGUCGAACCAUGAGUAUUUAGUUA, which “pre-steady-state target cleavage rate” value is on record?
Answer: Its value is less than 0.0001.

Question: How did the “pre-steady-state target cleavage rate” value turn out when UCCUGGAUGUCGAACGUACGUAUUUAGUUA was run?
Answer: Its value is less than 0.0001.

Question: With UCCUGGAUGUCGAACGUAAGUAUUUAUUUA as the sequence, how does the “pre-steady-state target cleavage rate” value read?
Answer: Its value is less than 0.0001.

Question: Which “pre-steady-state target cleavage rate” value does the source give for UCCUGGAUCAGCUUCCAUAGUAUUAAGUUA here?
Answer: The value was less than 0.0001.

Question: How did the “pre-steady-state target cleavage rate” value turn out when UCCUGGAUGUCGAAGCAUAGAAUUUAGUAA was run?
Answer: Its value is less than 0.0001.

Question: UCCUGGUACAGCUUGCAUACUUUUUAGUUA was tested. Which “pre-steady-state target cleavage rate” value did it give?
Answer: Its value is 0.00598 ± 0.0037.
